# Screens from PubChem.
# Cruzain inh Det = blocks cruzain activity in presence of Triton detergent. P25779. purified cruzain, Z-FR-AMC fluorescence, 0.01% Triton. Potency, µM, for the others: max response, negative = inhibition, actives largely listed as inhibitors. actives 0.43% (n = 200,000);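 note: plate controls were neutral wells for no effect and buffer without enzyme for full effect; nearly all actives have a fitted effect of over 40% in size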
# Target sequence (P25779 123-467 limits assumed): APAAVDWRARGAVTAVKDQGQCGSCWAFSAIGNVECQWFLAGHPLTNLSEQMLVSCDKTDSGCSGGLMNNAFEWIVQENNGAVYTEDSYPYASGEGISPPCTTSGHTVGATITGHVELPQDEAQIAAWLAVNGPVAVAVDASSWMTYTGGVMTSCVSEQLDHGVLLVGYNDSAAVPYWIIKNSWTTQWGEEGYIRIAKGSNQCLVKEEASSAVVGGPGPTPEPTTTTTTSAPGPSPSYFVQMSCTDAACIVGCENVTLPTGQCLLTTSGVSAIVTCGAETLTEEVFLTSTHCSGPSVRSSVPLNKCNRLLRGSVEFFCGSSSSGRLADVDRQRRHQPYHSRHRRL
#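 Detergent-containing arm of a paired screen for aggregation-based inhibition: 0.01% Triton X-100 present. Cruzain at 1.5 nM cleaved 2 uM Z-FR-AMC at pH 5.5 with 5 mM DTT; AMC fluorescence gain over 60 s measured activity.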
# Cruzain noTriton = cruzain (T. cruzi) inhibition without detergent | purified cruzain, Z-FR-AMC fluorescence, no detergent | Potency, µM, inactives show max response, negative = inhibition, most hits filed as inhibitors | actives 2.3% (n = 200,000);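 note: plate controls were enzyme without inhibitor for no effect and buffer without enzyme for full effect; nearly all actives have a fitted effect of over 40% in size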
#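 Detergent-free condition (0.00005% Triton X-100) in acetate buffer pH 5.5 with DTT. 1.5 nM enzyme and compound were pre-mixed 15 min, then 2 uM Z-FR-AMC substrate added; reaction progress from fluorescence change between first and third reads (60 s).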
# Active calls of the source: *; ? = inconclusive. The list is not random: actives were taken first. Their share in the collection is about 2.5%. Calls come from the whole dose curve; as a rule, active = well fitted curve in the direction sought with a large enough effect; inconclusive = small, poorly fitted or top-dose-only effect, or another doubt; inactive = no such curve, though single readings can be large; an effect the other way counts as inactive or inconclusive. Potency is the fitted concentration of half-maximal effect.
SMILES,Cruzain inh Det,Cruzain noTriton
N#Cc1c(NC(=O)CCn2cnc3ccccc3c2=O)oc(-c2ccccc2)c1-c1ccccc1,5.4%,31.6µM*
CCOc1ccc(C(=O)Nc2cc(-c3cn4cccnc4n3)ccc2C)cc1OCC,-0.2%,5.6%
O=C(NCc1ccccc1)C(c1ccc(F)cc1)N(Cc1ccc2c(c1)OCO2)C(=O)Cn1nnc(-c2cccs2)n1 (centres undefined),-1.5%,12.6µM*
O=C(COc1cccc(F)c1)N[C@@H](Cc1ccccc1)c1nc2ccccc2[nH]1,12.6µM*,-1.0%
N#Cc1ccc(-c2csc(NNC(=O)c3ccc(Br)cc3)n2)cc1,-1.8%,7.94µM*
CCc1ccccc1NC(=O)C(=O)c1cc(C)n(-c2ccccc2F)c1C,-3.3%,-3.2%
Cc1ccc(-c2nc3sccn3c2Nc2ccccc2C)cc1,-12.9%,25.1µM*
COCCn1c(C)cc(C2=NNC(=Nc3ccc(OC)cc3)SC2)c1C,-1.4%,1.3%
O=C(O)c1cc2c(s1)-c1ccccc1CC2,-0.6%,-4.0%
O=C1OCCN1C(=O)[C@H]1[C@H](c2ccc(F)cc2)C(c2cccc(Cl)c2)=NN1c1ccccc1,-3.9%,20µM*
CCc1ccccc1-n1c2c(cc(-c3nc(-c4ccc(Cl)cc4)cs3)c1=O)C(=O)CC(C)(C)C2,-0.7%,-6.9%
O=C(Nc1ccc(-c2cn3ccccc3n2)cc1)c1ccco1,-8.3%,-6.4%
CCCOc1ccc(/C=N/Nc2ccccc2[N+](=O)[O-])c(OCCC)c1,-2.0%,?
O=C(Cc1ccccc1)Nc1ccc(NC(=O)c2cccc(Cl)c2)cc1,0.5%,25.1µM*
CCOc1ccc(/C=C2\SC(=S)N(Nc3ccccc3)C2=O)cc1OC,6.31µM*,?
Cc1cc2ccccn2c1C(C[N+](=O)[O-])c1ccc(N(C)C)cc1 (centres undefined),-9.7%,25.1µM*
COCCCNC(=O)C1CCCN(S(=O)(=O)c2ccc3c(c2)oc(=O)n3C)C1 (centres undefined),1.7%,-4.1%
COc1ccc(CCNC(=O)c2sc3ccccc3c2Cl)cc1OC,-11.0%,8.9%
O=C(CNC(=O)c1ccco1)NCC(=O)OC(C(=O)c1ccccc1)c1ccc(Cl)cc1 (centres undefined),?,-25.9%
Cc1c(Br)c([N+](=O)[O-])nn1CCCC(=O)Nc1sc2c(c1C#N)CCC2,-16.0%,1.0%
Cc1ccc(OCC(=O)NC(=S)Nc2ccc(Br)c(C)n2)cc1,4.1%,15.8µM*
COc1ccc(S(=O)(=O)c2c(C(=O)c3ccc(C)c(C)c3)cnc3ccc(F)cc23)cc1,-2.9%,12.6µM*
COc1ccc(CN(Cc2ccco2)c2cnc(S(C)(=O)=O)nc2C(=O)Nc2ccc(C)c(Cl)c2)cc1,-1.7%,7.94µM*
CCc1ccc(N2C(=O)CS(=O)(=O)C23C(=O)N(Cc2ccccc2)c2ccccc23)cc1 (centres undefined),-4.4%,2.51µM*
Cc1nc(-c2ccc(S(=O)(=O)N3CCCCCC3)cc2)cs1,-1.6%,-11.7%
SMILES,Cruzain inh Det,Cruzain noTriton
CC(=O)NCCc1nc2ccccc2n1CCCCOc1ccc(Cl)cc1,-9.9%,?
CN(Cc1ccccc1)c1ccc(-c2nc(-c3cccnc3)no2)cc1[N+](=O)[O-],-13.8%,25.1µM*
COc1ccc(OC)c(N=c2ssnc2Cl)c1,-14.7%,?
CCSc1nnc([C@H](Cc2ccccc2)NC(=O)OC(C)(C)C)o1,-8.2%,-3.7%
CSCC[C@H](NC(=O)OCc1ccccc1)C(=O)O,-1.5%,-0.6%
Oc1ccccc1C1Nc2cccc3cccc(c23)N1,-9.8%,-19.4%
COc1ccc(-c2csc(NC(=O)c3cccc(S(=O)(=O)N4CCN(C)CC4)c3)n2)cc1,-3.1%,-5.3%
CCc1ccccc1Nc1nn2c(=O)c3ccc(C(=O)NCc4ccccc4OC)cc3nc2s1,-4.1%,12.6µM*
Cc1ccc(CCNC(=O)CN2C(=O)COc3ccc(S(=O)(=O)N4CCCCCC4)cc32)cc1,-5.9%,21.3%
Cc1ccccc1CNC(=O)C1=Cc2ccccc2OC1,-6.0%,-7.7%
Cc1ccc(NC(=S)c2nc3ccccc3[nH]2)c(C)c1,-7.5%,-23.9%
Cc1cc(NC(=O)CSc2nc3c(sc4ccccc43)c(=O)n2CCCN2CCOCC2)n[nH]1,-13.2%,-22.1%
Cc1cc(C)cc(OCC(=O)Nc2cccc(-c3nc4ccccc4[nH]3)c2)c1,-4.5%,-21.2%
Cn1c(=O)c2c(nc(N/N=C/c3ccc(OC(=O)c4ccco4)cc3)n2Cc2ccc(F)cc2)n(C)c1=O,-14.5%,?
Cc1ccc(NS(=O)(=O)c2ccc3c(c2)CCCN3C(=O)C2CCC2)cc1Cl,-4.8%,-19.4%
Cc1cccn2c(=O)c(C(=O)NC(C)c3ccccc3)c(O)nc12 (centres undefined),-4.8%,-8.8%
CO[C@@H](CCOCc1ccccc1)C[C@H]1O[C@H](C(=O)OC(C)C)C=C[C@@H]1C,4.8%,?
CCC(C(=O)Nc1cccc(C#N)c1)n1nc(-c2ccccc2)ccc1=O (centres undefined),-6.3%,-6.5%
O=C1C=CC2=C3c4cc(O)c(O)cc4C[C@@]3(O)COC2=C1,-0.7%,-10.1%
COc1cccc(NC(=O)CSc2nc(=O)n(Cc3ccccn3)c3c2CCC3)c1,-3.3%,12.8%
CCOc1ccc(/C=C/c2nc(C#N)c(NCc3ccccc3)o2)cc1,-6.2%,3.4%
COc1cccc(/C=C2\SC(=O)N(CCC(=O)NNC(=O)c3ccccc3Cl)C2=O)c1,-4.8%,?
COc1ccc(CCNC(=O)c2cnn(-c3cccc(C)c3)c2C2CCN(C(=O)OC(C)(C)C)CC2)cc1OC,-6.6%,?
COc1ccccc1Nc1nn2c(=O)c3ccc(C(=O)NCc4ccc(F)cc4)cc3nc2s1,-3.6%,-12.2%
O=C(CNC(=O)c1ccc(Br)cc1)NCCc1nc2ccccc2[nH]1,-9.4%,7.5%
SMILES,Cruzain inh Det,Cruzain noTriton
COc1c(C)cccc1C(=O)NC(=S)Nc1ccc2c(c1)Cc1ccccc1-2,2.4%,20µM*
Cc1cc(C)n(-c2ccc(C(=O)OCn3nnc4ccccc4c3=O)cc2)n1,1.9%,12.4%
CCOC(=O)c1c(NC(=O)C2CCCN(S(=O)(=O)c3ccccc3)C2)sc2c1CCCC2 (centres undefined),-2.9%,?
CCCc1cc(=O)[nH]c(SCc2nc(-c3ccc(OC)cc3)no2)n1,-1.4%,-27.7%
COc1ccc(C(=O)NCC(=O)OCC(=O)Nc2cc(OC)ccc2OC)cc1,?,-18.1%
COC(=O)c1c(NC(=O)CS(=O)(=O)c2ccc(C)cc2)sc2c1CCCCC2,-8.3%,2.51µM*
C/C=C/COC(=O)c1[nH]c2c(c1C)C(=O)CC(c1ccc(N(C)C)cc1)C2 (centres undefined),-2.9%,31.6µM*
COc1ccc(CNC(=O)c2cc(Nc3ccccc3C)nc3ccccc23)cc1,-12.2%,25.1µM*
COc1cc(OC)c(NC(=O)c2cn(C3CCCC3)c(=O)c3c2c2ccccc2n3C)cc1Cl,-2.0%,4.3%
CCOC(=O)c1ccc(NC(=O)c2ccc(-c3cccc(Cl)c3C)o2)cc1,-11.2%,-21.6%
CCc1ccc(/C=N/NC(=O)c2cc(-c3ccccc3OC)nc3ccccc23)s1,-7.8%,-27.3%
Cc1ccc(Nc2ncc(C(=O)N3CCN(c4cccc(Cl)c4)CC3)c3ccccc23)cc1Cl,-6.2%,7.94µM*
CCOc1ccccc1NC(=O)c1nc[nH]c1C(=O)Nc1ccccc1OCC,3.1%,-5.4%
